“And” between values parts separate entries of the source, which are not always exact repeats. Equal entries are not always repeated. The source made the active and inactive calls. The calls were made as follows: active = hit-call score of the fitted dose curve at least 0.9, where 1 is the maximum; inactive = score below 0.9.
Read-out: Human Leukocyte Antigen - DR isotype (HLADR), HLA-DRA (gene 3122)
Experiment: BSK_BE3C_HLADR: BioMAP Diversity Plus: BE3C Assay for Human Leukocyte Antigen - DR isotype (HLADR) Biomarker Activity (AID 2283032)
Settings: primary human bronchial epithelial cells; actives raise or lower the signal
Experimental: BSK_BE3C is a cell-based, multiplexed-readout assay that uses bronchial epithelial cell, a human lung primary cell, with measurements taken at 24 hours after chemical dosing in a 96-well plate.BSK_BE3C_HLADR is an assay component measured in the BSK_BE3C assay. It measures HLA-DR antibody related to regulation of gene expression using ELISA technology.Data from the assay component BSK_BE3C_HLADR was analyzed into 1 assay endpoint. This assay endpoint, BSK_BE3C_HLADR, was analyzed with bidirectional fitting relative to DMSO as the negative control and baseline of activity. Using a type of binding reporter, gain or loss-of-signal activity can be used to understand changes in the signaling as they relate to the gene HLA-DRA. Furthermore, this assay endpoint can be referred to as a primary readout, because this assay has produced multiple assay endpoints where this one serves a signaling function. To generalize the intended target to other relatable targets, this assay endpoint is annotated to the cell adhesion molecules intended target family, where the subfamily is MHC Class II.
The levels of cell surface (or secreted, indicated by the prefix "s") biomarker endpoints were measured by ELISA. Overt cytotoxicity to cells in confluent adherent cultures (all systems other than the BT system) was assessed by measuring total protein levels using sulforhodamine B (SRB) staining in parallel cultures at the time of biomarker measurements, indicated as SRB endpoints. For proliferation assays for adherent cell types, individual cell types are cultured at sub-confluence and relative cell numbers quantified by SRB staining at time points optimized for each system (48 h: 3C and CASM3C systems; 72 h: BT and HDF3CGF systems; 96 h: SAg system). SRB was performed by staining cells with 0.1% SRB after fixation with 10% TCA and reading wells at 560 nm.Viability and proliferation of PBMC (T cells) was quantified by Alamar Blue reduction for the SAg and BT systems. For PBMC viability (referred to as PBMC Cytotoxicity within the assay endpoint names), cells were plated (75,000/well in a 96-well plate) and then chemical samples added for 1 h before addition of activators, SEB and TSST-1 (20 ng/mL final concentration each). Cells were incubated for 90 h. Then, Alamar Blue (20 uL/well) (Invitrogen, Cat DAL1100) was added for 6 h, and the plates were read with a fluorescence microplate reader at 546/580 nm (excitation/emission). For PBMC proliferation, cells were plated and activated as above but incubated for only 16 h prior to addition of Alamar Blue. Plates were read after 6 h.

Row | Compound | outcome | AC50
1 | O=S(=O)(O)C(F)(F)C(F)(F)C(F)(F)C(F)(F)F | inactive | –
2 | Cc1cccc(C)c1N | inactive | –
3 | CC(C)(c1ccccc1)c1ccc(O)cc1 | – | 30.4 µM (active)
4 | CCC(C)c1cc([N+](=O)[O-])cc([N+](=O)[O-])c1O (stereo not given) | – | 20 µM (active)
5 | O=C(O)C(F)(F)C(F)(F)C(F)(F)C(F)(F)C(F)(F)C(F)(F)C(F)(F)C(F)(F)F | – | 29.7 µM (active) and 44.1 µM (active) and 45.2 µM (active)
6 | CCC(C)(c1ccc(O)cc1)c1ccc(O)cc1 | – | 24.5 µM (active)
7 | Cc1cccc([N+](=O)[O-])c1 | inactive | –
8 | N#Cc1ccc(N(CC(N)=O)CC(F)(F)F)cc1C(F)(F)F | inactive | –
9 | O=C(O)C(F)(F)C(F)(F)C(F)(F)C(F)(F)C(F)(F)C(F)(F)C(F)(F)C(F)(F)C(F)(F)F | – | 11.1 µM (active) and 9.13 µM (active) and 11.4 µM (active)
10 | Cc1ccccc1[N+](=O)[O-] | inactive | –
11 | COS(=O)(=O)OC | inactive | –
12 | CCCCCCCCOC(=O)c1ccccc1C(=O)OCCCCCCCC | inactive | –
13 | O=C(NC(=O)c1c(F)cccc1F)Nc1cc(Cl)c(OC(F)(F)C(F)F)c(Cl)c1 | inactive | –
14 | ClC1=C(Cl)[C@]2(Cl)[C@@H]3[C@@H]4C[C@@H]([C@H]5O[C@@H]45)[C@@H]3[C@@]1(Cl)C2(Cl)Cl | inactive | –
15 | CCSC(=O)N(CC)C1CCCCC1 | inactive | –
16 | CCC(=O)O[C@H]1CC[C@H]2[C@@H]3CCC4=CC(=O)CC[C@]4(C)[C@H]3CC[C@]12C | – | 32.9 µM (active)
17 | CC(C)(O)C(=O)Nc1ccc([N+](=O)[O-])c(C(F)(F)F)c1 | inactive | –
18 | CCCCCCCCCC[N+](C)(C)CCCCCCCCCC | – | 4.45 µM (active)
19 | CCCN(CCC)N=O | inactive | –
20 | ClC1=C(Cl)[C@]2(Cl)[C@@H]3[C@@H](Cl)[C@H]4O[C@H]4[C@@H]3C1(Cl)C2(Cl)Cl | inactive | –

Row | Compound | outcome | AC50
21 | CCCCCCCCCc1ccc(O)cc1 | – | 13.6 µM (active)
22 | Oc1c(Cl)c(Cl)c(Cl)c(Cl)c1Cl | – | 8.2 µM (active) and 20.6 µM (active)
23 | CCOCCOC(C)=O | inactive | –
24 | Clc1ccc(C(c2ccccc2Cl)C(Cl)(Cl)Cl)cc1 (stereo not given) | inactive | –
25 | Cc1ccccc1O | inactive | –
26 | Cc1ccc(O)c(C)c1 | inactive | –
27 | Cc1cc(-c2ccc(N)c(C)c2)ccc1N | inactive | –
28 | O=C(NC(=O)c1cc(F)c(F)cc1Cl)Nc1cc(F)ccc1N1CCC(C(=O)O)CC1 | inactive | –
29 | CCC(C)(CC)c1cc(NC(=O)c2c(OC)cccc2OC)on1 | inactive | –
30 | CC1=C2C[C@H]3[C@@H](CC=C4C[C@@H](O)CC[C@@]43C)[C@@H]2CC[C@]12O[C@@H]1C[C@H](C)CN[C@H]1[C@H]2C | inactive | –
31 | O=NN(c1ccccc1)c1ccccc1 | inactive | –
32 | c1cc2ccc3cccc4ccc(c1)c2c34 | inactive | –
33 | Cc1ccccc1CO[C@@H]1C[C@@]2(C(C)C)CC[C@]1(C)O2 | inactive | –
34 | O=S(=O)(O)C(F)(F)C(F)(F)C(F)(F)C(F)(F)C(F)(F)C(F)(F)F | inactive | –
35 | NS(=O)(=O)C(F)(F)C(F)(F)C(F)(F)C(F)(F)C(F)(F)C(F)(F)C(F)(F)C(F)(F)F | – | 5.61 µM (active) and 37.8 µM (active) and 37.6 µM (active)
36 | CN(C)c1nc(=O)n(C2CCCCC2)c(=O)n1C | inactive | –
37 | C[C@]12CCC(=O)C=C1CC[C@@H]1[C@@H]2CC[C@@]2(C)[C@H]1CC[C@]2(C)O | inactive | –
38 | O=C(O)C(F)(F)C(F)(F)C(F)(F)C(F)(F)C(F)(F)F | inactive | –
39 | Cc1cc(O)ccc1Cl | inactive | –
40 | CCOP(=S)(OCC)SCSC(C)(C)C | inactive | –
